# Reference: PubChem BioAssay
# Inconclusive results are not listed. Calls of active or inactive are those of the source.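 How the source made its calls, unless noted: active means growth inhibition above 25% in both replicates, a cutoff set 3 SD above the mean; inconclusive means above 25% in only one replicate; inactive means the rest.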
# Legend:
# [1] = reducers of endogenous Her2 protein level, primary screen, SKBR3 breast tumor cells, AlphaScreen, ATP viability (AID 461;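 active means Her2 level under about 52% in both replicate screens, with viability over 70% of control, limit read from the data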;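 on Her2 level: lower value means less Her2 protein in the cells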;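 on viability: percent of carrier control wells set as 100% viability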); details: 18-24 h, measured here: SKBR3 viability, ATP luminescence, at 10 µM
# [2] = target: Receptor tyrosine-protein kinase erbB-2 (Homo sapiens) (UniProt P04626); experiment: as above; details: 18-24 h, at 10 µM, stronger effect = lower value
# [3] = SK-BR-3 cell growth inhibitors, pilot screen, 24 h, human (AID 572;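 active means viability at or below 10% of carrier control in both of two separate runs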;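 further: compound exposure lasted between 18 and 24 h rather than exactly 24 h; 100% = carrier-treated control wells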); details: SK-BR-3 viability, CellTiter-Glo luminescence, at 10 µM, stronger effect = lower value
# [4] = HUVEC growth inhibition – cell-based, human, primary screen (AID 575;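 active means viability at or below 30% in both replicate assays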;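 further: 100% = median of untreated cell wells with 0.1% DMSO on each plate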); details: HUVEC proliferation, CellTiter-Glo luminescence, 72 h; at 10 µM; stronger effect = lower value
# [5] = growth inhibitors of H69AR lung tumor, primary screen, human, duplicate replicates (AID 580;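 active means viability at or under a set limit in both replicates, limit being median viability minus 3 SD, cut at about 48% in these data, passing the limit was not always enough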;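 further: 100% = mean luminescence of untreated wells and 0% = no signal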); details: H69AR lung tumor cells viability, ATP luminescence, 72 h; at 10 µM; stronger effect = lower value
# [6] = reversal of MRP1-mediated doxorubicin resistance, pilot screen, H69AR cells, doxorubicin co-treatment (AID 601;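 active means viability loss from added drug above about 55%, and viability with drug at most 40%, in both replicates, limit read from the data, passing the limit was not always enough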); details: CellTiter-Glo, 72 h, at 10 µM; for differential viability (reversal): stronger effect = higher value
# [7] = 384-well plate pilot, post-Golgi transport modulator project, inhibition of yeast transport mutant growth (AID 636; in the data active means inhibition above about 31%); details: absorbance 615 nm, about 18 h, stronger effect = higher value
# [8] = growth suppression of yeast trafficking mutant, preliminary HTS, modulators of trafficking downstream of Golgi apparatus project, 1536-format plate, OD 615 nm (AID 637; in the data active means inhibition above about 30%); details: yeast transport mutant growth, absorbance 615 nm, 18 h; stronger effect = higher value
# [9] = OD615 S. cerevisiae growth inhibition, permissive medium, pilot counter-assay, permissive growth control for S. cerevisiae lifespan shortening project (AID 705); details: OD615, 24 h, at 10 µM, stronger effect = higher value
# [10] = Restrictive medium S. cerevisiae growth inhibition, OD615, pilot screen of yeast lifespan reduction project, restrictive growth control (AID 706;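 active means growth inhibition above a set limit, 3 SD over mean compound inhibition, in both replicates, cut at about 43% in these data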;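 further: modified DeaD lifespan yeast strain shifted to restrictive glucose medium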); details: OD615, 48 h, at 10 µM, stronger effect = higher value
# [11] = viability gain of MRP-1-high H69AR cells under doxorubicin, pilot screen, MRP-1 activator project, CellTiter-Glo, duplicate (AID 807;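 active means viability increase at or above a cutoff of the median across tested compounds plus 3 SD, cut at about 8.5% in these data, passing the limit was not always enough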;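 further: compound pretreatment 18-22 h then 72 h combined with doxorubicin; 0% = doxorubicin alone and 100% = vehicle without doxorubicin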); details: H69AR viability with doxorubicin, CellTiter-Glo luminescence; at 10 µM; stronger effect = higher value
# [12] = growth suppression of beta-catenin knockout HCT116, pilot screen, human colon tumor cells (AID 823;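 active means cell viability at or below a set limit in both duplicate runs, the limit being the all-compound median minus 4 SD, cut at about 23% in these data, passing the limit was not always enough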;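 further: 0% = wells killed by 20 µM Hyamine and 100% = untreated DMSO cell wells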); details: CellTiter-Glo, 60 h, at 10 µM, stronger effect = lower value
# [13] = growth suppression of PTEN-deleted HCT116, pilot screen, cell-based, HCT116 clonal line, CellTiter-Glo (AID 824;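 active means viability at or below 27.92% in each of two runs, the all-compound median minus 4 SD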;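 further: 0% = 20 µM Hyamine control and 100% = vehicle cell control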); details: 60 h, at 10 µM, stronger effect = lower value
# [14] = inhibitors of the yeast RAM network, pilot screen, dse1pr::URA3 reporter, 5-FOA selection (AID 869;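 active means inhibition over a set limit, the all-compound mean plus 3 SD, in both replicate runs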;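 further: 0% = DMSO wells with no growth and 100% = 10 µM 1-NA-PP1 with full growth; RAM network block rescues cells from 5-FOA so hits raise OD615 growth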); details: S. cerevisiae dse1pr::URA3 5-FOA growth, OD615, 2 d; at 10 µM; stronger effect = higher value; strain carries analog-sensitive mutant Cbk1 kinase
# [15] = RAM signaling pathway blockade in yeast – S. cerevisiae, Pdr1DBD-CYC8 efflux-inhibited sensitized strain, primary screen (AID 1298;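 active means RAM network inhibition above 8.4% in each of two replicates, 3 SD over the compound average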;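 further: 0% = DMSO untreated cells without growth and 100% = 10 µM 1-NA-PP1 full growth; higher means more yeast growth rescued from 5-FOA killing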); details: S. cerevisiae cbk1-as DSE1-URA3 strain, 5-FOA growth OD615, 2 d; at 50 µM; stronger effect = higher value
# [16] = H69AR cells + 2 uM doxorubicin, measured here: viability with 2 uM doxorubicin, stronger effect = lower value
# [17] = H69AR cells, compound alone cytotoxicity
# Receptor tyrosine-protein kinase erbB-2 (Homo sapiens), sequence (P04626 whole entry, looked up): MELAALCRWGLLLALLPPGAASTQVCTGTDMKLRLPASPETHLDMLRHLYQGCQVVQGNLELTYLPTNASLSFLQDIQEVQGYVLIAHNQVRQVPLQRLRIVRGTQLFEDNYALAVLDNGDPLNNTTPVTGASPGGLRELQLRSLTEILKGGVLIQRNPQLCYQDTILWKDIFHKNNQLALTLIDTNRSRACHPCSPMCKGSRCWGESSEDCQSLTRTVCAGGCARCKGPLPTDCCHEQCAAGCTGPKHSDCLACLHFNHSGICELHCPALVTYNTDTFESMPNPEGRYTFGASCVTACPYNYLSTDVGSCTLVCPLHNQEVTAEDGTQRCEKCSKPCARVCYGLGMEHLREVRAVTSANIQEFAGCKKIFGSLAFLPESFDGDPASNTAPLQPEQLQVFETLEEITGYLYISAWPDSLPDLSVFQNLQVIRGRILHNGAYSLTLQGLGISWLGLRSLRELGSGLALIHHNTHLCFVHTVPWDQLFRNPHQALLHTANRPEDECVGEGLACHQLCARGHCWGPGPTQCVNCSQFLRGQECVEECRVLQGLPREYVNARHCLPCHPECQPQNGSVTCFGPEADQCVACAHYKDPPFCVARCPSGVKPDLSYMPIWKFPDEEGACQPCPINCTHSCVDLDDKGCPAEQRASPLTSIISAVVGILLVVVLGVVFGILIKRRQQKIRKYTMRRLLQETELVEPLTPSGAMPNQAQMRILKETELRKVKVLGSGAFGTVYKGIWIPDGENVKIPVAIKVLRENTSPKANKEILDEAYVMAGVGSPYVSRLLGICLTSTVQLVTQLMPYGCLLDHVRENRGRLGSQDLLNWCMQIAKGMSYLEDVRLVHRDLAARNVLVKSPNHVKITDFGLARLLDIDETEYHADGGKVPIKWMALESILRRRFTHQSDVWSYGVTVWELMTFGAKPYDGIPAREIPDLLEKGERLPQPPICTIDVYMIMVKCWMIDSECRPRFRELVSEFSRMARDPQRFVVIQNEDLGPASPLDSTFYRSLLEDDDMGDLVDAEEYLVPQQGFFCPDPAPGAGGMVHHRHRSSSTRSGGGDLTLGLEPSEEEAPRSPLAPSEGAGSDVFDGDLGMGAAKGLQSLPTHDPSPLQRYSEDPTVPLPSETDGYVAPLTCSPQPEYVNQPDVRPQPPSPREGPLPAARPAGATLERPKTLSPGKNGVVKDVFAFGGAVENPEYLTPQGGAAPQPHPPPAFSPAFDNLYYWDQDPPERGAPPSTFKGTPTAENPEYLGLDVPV
Compound,viability [1] [%],Her2 level [2],viability [3],viability [4],viability [5],differential viability (reversal) ([6]; H69AR cells + 2 uM doxorubicin),"viability [6, 16] [%]","viability [6, 17] [%]",inhibition [7],inhibition [8],growth inhibition [9],growth inhibition [10],viability increase [11],viability [12],viability [13],inhibition [14],RAM network inhibition [15]
CCOC(=O)N1CCC(NC(=O)c2cc3c(=O)n(C)c4ccccc4c3n2C)CC1,88,94% (inactive),88% (inactive),71.3% (inactive),73.1% (inactive),-4.2% (inactive),77.3,73.1,-2.67% (inactive),-1.17% (inactive),-11.7% (inactive),-13% (inactive),-3.46% (inactive),80.2% (inactive),84.5% (inactive),2.96% (inactive),9.59% (inactive)
CS(=O)(=O)Nc1ccccc1C(=O)O,102,80.5% (inactive),102% (inactive),91.5% (inactive),98.8% (inactive),2.55% (inactive),96.3,98.8,-2.34% (inactive),-5.17% (inactive),-7.19% (inactive),-1.03% (inactive),-1.2% (inactive),94.9% (inactive),97.6% (inactive),0.72% (inactive),2.56% (inactive)
COc1ccccc1Oc1ccc(S(=O)(=O)N2CCOCC2)cc1S(=O)(=O)N1CCOCC1,86.5,121% (inactive),86.5% (inactive),101% (inactive),83.6% (inactive),-4.58% (inactive),88.1,83.6,-0.77% (inactive),-6.67% (inactive),-16.4% (inactive),-21.3% (inactive),-0.17% (inactive),93.6% (inactive),98.3% (inactive),2.41% (inactive),4.3% (inactive)
COc1ccccc1NCN1C(=O)CCC1=O,102,98% (inactive),102% (inactive),104% (inactive),82.4% (inactive),-20.8% (inactive),103,82.4,-7.47% (inactive),2% (inactive),-9.71% (inactive),1.64% (inactive),-0.43% (inactive),102% (inactive),95.5% (inactive),1.98% (inactive),3.27% (inactive)
O=C(CSc1nc(-c2ccco2)cc(C(F)(F)F)n1)NCCCn1ccnc1,94,93% (inactive),94% (inactive),64.9% (inactive),94.7% (inactive),-4.19% (inactive),98.9,94.7,-2.53% (inactive),-2.3% (inactive),-8.51% (inactive),-15.7% (inactive),-0.15% (inactive),98.6% (inactive),96.3% (inactive),1.44% (inactive),9.1% (inactive)
CC1CCN(c2oc(-c3ccccc3F)nc2C#N)CC1,82,95% (inactive),82% (inactive),78.7% (inactive),92% (inactive),7.56% (inactive),84.5,92,-2.27% (inactive),2.79% (inactive),-14.9% (inactive),-13.1% (inactive),0.34% (inactive),89.4% (inactive),88.9% (inactive),0.425% (inactive),2.79% (inactive)
CC1CCCN(C(=O)c2cc3c(-c4ccc(Cl)cc4)nn(C)c3s2)C1 (stereo not given),89,87% (inactive),89% (inactive),77.4% (inactive),92.5% (inactive),0.84% (inactive),91.7,92.5,-1.54% (inactive),3% (inactive),-9.3% (inactive),-3.9% (inactive),-2.82% (inactive),91.4% (inactive),93.3% (inactive),2.07% (inactive),1.62% (inactive)
Cc1nc2sc(C(c3cccs3)N3CC(C)CC(C)C3)c(O)n2n1 (stereo not given),89.5,92% (inactive),89.5% (inactive),108% (inactive),95.2% (inactive),1.38% (inactive),93.8,95.2,-0.27% (inactive),8.85% (inactive),-11.2% (inactive),-10.1% (inactive),-2.1% (inactive),107% (inactive),95.2% (inactive),1.53% (inactive),5.64% (inactive)
COCCN(CCOC)Cc1c(C)[nH]c2ccccc2c1=O,96.5,98% (inactive),96.5% (inactive),105% (inactive),89.4% (inactive),-4.47% (inactive),93.8,89.4,1.28% (inactive),-7.5% (inactive),-0.675% (inactive),-3.83% (inactive),-2.47% (inactive),92.1% (inactive),91.3% (inactive),1.22% (inactive),3.31% (inactive)
Cc1cc(C)nc(/N=C2\NC(=O)CC(C(=O)O)N2c2ccc(Cl)cc2)n1 (stereo not given),106,100% (inactive),106% (inactive),88.7% (inactive),96% (inactive),3.08% (inactive),92.9,96,-6.53% (inactive),5.17% (inactive),0.655% (inactive),5.68% (inactive),1.08% (inactive),99.5% (inactive),102% (inactive),1.93% (inactive),3.63% (inactive)
